Data published in the supplement of paper PMC9694430.

System: LOC_OS01G60330-cb001
Test: thermal shift delta Tm vs DMSO control; higher = stronger stabilization (binding)
Conditions: 12.5 µM; protein concentration 2 µM
How it was run: (§1)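 Rice kinase domain constructs, made in E. coli and purified, were placed in 96-well plates at 2 μM in 19.5 μl of 100 mM potassium phosphate pH 7.5, 150 mM NaCl, 10% glycerol and 5 × SYPRO Orange, with compound in DMSO. A temperature ramp from 25°C to 95°C at 0.05°C/s was used for differential scanning fluorimetry. The melting temperature shift is a triplicate mean compared with DMSO-only protein, derived from Boltzmann fits.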
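Note: purified Escherichia coli-expressed rice kinase domain construct.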

Row | Compound | thermal shift delta Tm [°C]
1 | Oc1c2ccccc2c2c3c(cccc13)N=N2 | 9.76
2 | CSc1cccc(Nc2ncc3cc(-c4c(Cl)cccc4Cl)c(=O)n(C)c3n2)c1 | 0.88
3 | COc1cc(Nc2ncc(F)c(Nc3ccc4c(n3)NC(=O)C(C)(C)O4)n2)cc(OC)c1OC [R406 (free base)] | 8.58
4 | Cc1cn(-c2cc(NC(=O)c3ccc(C)c(Nc4nccc(-c5cnccn5)n4)c3)cc(C(F)(F)F)c2)cn1 [Radotinib] | 1.07
5 | CN1CCN(Cc2ccc(-c3cnc4[nH]cc(-c5ccc6[nH]ccc6c5)c4c3)cc2)CC1 | 5.96
6 | CONC(=O)c1ccccc1Nc1cc(Nc2cc(C)nn2C(C)C)ncc1Cl | 0.07
7 | CNC(=O)c1cc(Oc2ccc(NC(=O)Nc3ccc(Cl)c(C(F)(F)F)c3)c(F)c2)ccn1 [Regorafenib (BAY 73-4506)] | 0.62
8 | c1cc(-c2cnn3cc(-c4ccc(OCCN5CCCCC5)cc4)cnc23)ccn1 [Dorsomorphin 2HCl] | 4.55
9 | CCCCCCCCCC(=O)CC(O)S(=O)(=O)O (centres undefined) [Sodium Houttuyfonate] | 0.04
10 | CC(C)[C@H](CO)Nc1nc(Nc2cccc(Cl)c2)c2ncn(C(C)C)c2n1 [Purvalanol A] | 5.05
11 | COc1ccc(Cl)c(Nc2nc3ccccc3nc2NS(=O)(=O)c2cccc(NC(=O)C(C)(C)N)c2)c1 [Pilaralisib (XL147)] | 3.02
12 | CC(C)Oc1ccc(-c2nn([C@@H](C)c3oc4ccc(F)cc4c(=O)c3-c3cccc(F)c3)c3ncnc(N)c23)cc1F | 1.25
13 | O=C(/C=C/c1ccc2ccccc2n1)c1ccncc1 | 1.35
14 | CC(C)(O)CC(=O)NCCn1ccc2ncnc(Nc3ccc(Oc4cccc(C(F)(F)F)c4)c(Cl)c3)c21 | 5.27
15 | CCOC(=O)c1cnc2ccc(-c3cncc(NS(=O)(=O)c4ccccc4)c3)cn12 | 0.95
16 | N#Cc1c(NC(=O)c2cccc3ccccc23)sc2c1CCCC2 [JNK Inhibitor IX] | 1.18
17 | CN(C)Cc1cccc(N=C(c2ccccc2)c2c(O)[nH]c3cc(C(=O)N(C)C)ccc23)c1 | 0.56
18 | O=c1c(-c2ccc(O)cc2)coc2cc(O)cc(O)c12 [Genistein] | 0.72
19 | CCn1c2ccccc2c2cc(Nc3ccnc(NCCCN4CCOCC4)n3)ccc21 | 1.04

Row | Compound | thermal shift delta Tm [°C]
20 | N#CC(=C(/N)Sc1ccccc1N)/C(C#N)=C(\N)Sc1ccccc1N | 2.17
21 | CCN(CC)CCCC(C)Nc1nc(C)cc(Nc2ccc3nc(C)cc(N)c3c2)n1 (centres undefined) | 0.65
22 | c1cn2cc(-c3ccc4cn[nH]c4c3)nc(Nc3ccc(N4CCOCC4)cc3)c2n1 [Entospletinib (GS-9973)] | 7.21
23 | C[C@H]1CNC(=O)c2cnn3ccc(nc23)N[C@H](C)c2cc(F)ccc2O1 | -0.02
24 | CC(C)c1cnn2c(NCc3ccccc3)cc(NCCCCCCN)nc12 | 0.42
25 | C=CC(=O)Nc1cccc(Nc2nc(Nc3ccc(NC4CN(CCF)C4)cc3OC)ncc2C(F)(F)F)c1 | 0.07
26 | CNC(=O)CN1CCC(Oc2cc3c(Nc4cccc(Cl)c4F)ncnc3cc2OC)CC1 [Sapitinib (AZD8931)] | 0.15
27 | C=CC(=O)Nc1cccc(Nc2nc(Nc3ccc(N4CCN(C(C)=O)CC4)cc3OC)ncc2C(F)(F)F)c1 [Rociletinib (CO-1686, AVL-301)] | 1.53
28 | O=C(c1ccc(/C=C/c2n[nH]c3ccccc23)cc1)N1CCNCC1 | 11.6
29 | Cc1ccc(NC(=O)c2ccc(CN3CCN(C)CC3)cc2)cc1Nc1nc(-c2cccnc2)cs1 [Masitinib (AB1010)] | 1.59
30 | N#Cc1c(O)c2c(-c3ccc(-c4ccccc4O)cc3)csc2[nH]c1=O | 1.32
31 | CN1CC[C@H](c2c(O)cc(O)c3c(=O)cc(-c4ccccc4Cl)oc23)[C@H](O)C1 [Flavopiridol (Alvocidib)] | 0.94
32 | Cc1cnc(Nc2ccc(OCCN3CCCC3)cc2)nc1Nc1cccc(S(=O)(=O)NC(C)(C)C)c1 | 1.83
33 | C[C@@H](Oc1ccc2[nH]nc(/C=C/c3cnn(CCO)c3)c2c1)c1c(Cl)cncc1Cl | 7.79
34 | Nc1cccc(-c2cc3c(Oc4cccc(O)c4)ncnc3[nH]2)c1 | 0.91
35 | CN1CCC(COc2cnc(-c3cccc(Cn4nc(-c5cccc(C#N)c5)ccc4=O)c3)nc2)CC1 | 0.27
36 | C[C@H](Nc1ncnc2nc[nH]c12)c1cc2cccc(Cl)c2c(=O)n1-c1ccccc1 [Duvelisib (IPI-145, INK1197)] | 0.3
37 | CCCCNc1ncc(C(=O)NCc2ccc(-n3ccnc3)cc2)c(NC2CCC(O)CC2)n1 (centres undefined) | 9.72

System: LOC_OS01G60700-cb002
Test: as above
Conditions: 12.5 µM; protein concentration 2 µM
How it was run: as §1

Row | Compound | thermal shift delta Tm [°C]
38 | Oc1c2ccccc2c2c3c(cccc13)N=N2 | 1.18
39 | CSc1cccc(Nc2ncc3cc(-c4c(Cl)cccc4Cl)c(=O)n(C)c3n2)c1 | 0.94
40 | COc1cc(Nc2ncc(F)c(Nc3ccc4c(n3)NC(=O)C(C)(C)O4)n2)cc(OC)c1OC [R406 (free base)] | 0.44
41 | Cc1cn(-c2cc(NC(=O)c3ccc(C)c(Nc4nccc(-c5cnccn5)n4)c3)cc(C(F)(F)F)c2)cn1 [Radotinib] | 1.39
42 | CN1CCN(Cc2ccc(-c3cnc4[nH]cc(-c5ccc6[nH]ccc6c5)c4c3)cc2)CC1 | 2.47
43 | CONC(=O)c1ccccc1Nc1cc(Nc2cc(C)nn2C(C)C)ncc1Cl | 0.19
44 | CNC(=O)c1cc(Oc2ccc(NC(=O)Nc3ccc(Cl)c(C(F)(F)F)c3)c(F)c2)ccn1 [Regorafenib (BAY 73-4506)] | 0.77
45 | c1cc(-c2cnn3cc(-c4ccc(OCCN5CCCCC5)cc4)cnc23)ccn1 [Dorsomorphin 2HCl] | 0.2
46 | CCCCCCCCCC(=O)CC(O)S(=O)(=O)O (centres undefined) [Sodium Houttuyfonate] | 0.03
47 | CC(C)[C@H](CO)Nc1nc(Nc2cccc(Cl)c2)c2ncn(C(C)C)c2n1 [Purvalanol A] | 0.1
48 | COc1ccc(Cl)c(Nc2nc3ccccc3nc2NS(=O)(=O)c2cccc(NC(=O)C(C)(C)N)c2)c1 [Pilaralisib (XL147)] | 0.4
49 | CC(C)Oc1ccc(-c2nn([C@@H](C)c3oc4ccc(F)cc4c(=O)c3-c3cccc(F)c3)c3ncnc(N)c23)cc1F | 0.79
50 | O=C(/C=C/c1ccc2ccccc2n1)c1ccncc1 | 0.05
51 | CC(C)(O)CC(=O)NCCn1ccc2ncnc(Nc3ccc(Oc4cccc(C(F)(F)F)c4)c(Cl)c3)c21 | 0.11
52 | CCOC(=O)c1cnc2ccc(-c3cncc(NS(=O)(=O)c4ccccc4)c3)cn12 | 1.04
53 | N#Cc1c(NC(=O)c2cccc3ccccc23)sc2c1CCCC2 [JNK Inhibitor IX] | 0.63
54 | CN(C)Cc1cccc(N=C(c2ccccc2)c2c(O)[nH]c3cc(C(=O)N(C)C)ccc23)c1 | 0.46
55 | O=c1c(-c2ccc(O)cc2)coc2cc(O)cc(O)c12 [Genistein] | 1.28
56 | CCn1c2ccccc2c2cc(Nc3ccnc(NCCCN4CCOCC4)n3)ccc21 | 0.87

Row | Compound | thermal shift delta Tm [°C]
57 | N#CC(=C(/N)Sc1ccccc1N)/C(C#N)=C(\N)Sc1ccccc1N | 0.48
58 | CCN(CC)CCCC(C)Nc1nc(C)cc(Nc2ccc3nc(C)cc(N)c3c2)n1 (centres undefined) | 0.91
59 | c1cn2cc(-c3ccc4cn[nH]c4c3)nc(Nc3ccc(N4CCOCC4)cc3)c2n1 [Entospletinib (GS-9973)] | 1.39
60 | C[C@H]1CNC(=O)c2cnn3ccc(nc23)N[C@H](C)c2cc(F)ccc2O1 | -0.09
61 | CC(C)c1cnn2c(NCc3ccccc3)cc(NCCCCCCN)nc12 | 0.03
62 | C=CC(=O)Nc1cccc(Nc2nc(Nc3ccc(NC4CN(CCF)C4)cc3OC)ncc2C(F)(F)F)c1 | 0.83
63 | CNC(=O)CN1CCC(Oc2cc3c(Nc4cccc(Cl)c4F)ncnc3cc2OC)CC1 [Sapitinib (AZD8931)] | 0.56
64 | C=CC(=O)Nc1cccc(Nc2nc(Nc3ccc(N4CCN(C(C)=O)CC4)cc3OC)ncc2C(F)(F)F)c1 [Rociletinib (CO-1686, AVL-301)] | 1.63
65 | O=C(c1ccc(/C=C/c2n[nH]c3ccccc23)cc1)N1CCNCC1 | 0.48
66 | Cc1ccc(NC(=O)c2ccc(CN3CCN(C)CC3)cc2)cc1Nc1nc(-c2cccnc2)cs1 [Masitinib (AB1010)] | 0.59
67 | N#Cc1c(O)c2c(-c3ccc(-c4ccccc4O)cc3)csc2[nH]c1=O | 1.46
68 | CN1CC[C@H](c2c(O)cc(O)c3c(=O)cc(-c4ccccc4Cl)oc23)[C@H](O)C1 [Flavopiridol (Alvocidib)] | 0.39
69 | Cc1cnc(Nc2ccc(OCCN3CCCC3)cc2)nc1Nc1cccc(S(=O)(=O)NC(C)(C)C)c1 | 0.56
70 | C[C@@H](Oc1ccc2[nH]nc(/C=C/c3cnn(CCO)c3)c2c1)c1c(Cl)cncc1Cl | 0.64
71 | Nc1cccc(-c2cc3c(Oc4cccc(O)c4)ncnc3[nH]2)c1 | 1.51
72 | CN1CCC(COc2cnc(-c3cccc(Cn4nc(-c5cccc(C#N)c5)ccc4=O)c3)nc2)CC1 | 0.62
73 | C[C@H](Nc1ncnc2nc[nH]c12)c1cc2cccc(Cl)c2c(=O)n1-c1ccccc1 [Duvelisib (IPI-145, INK1197)] | 1.43
74 | CCCCNc1ncc(C(=O)NCc2ccc(-n3ccnc3)cc2)c(NC2CCC(O)CC2)n1 (centres undefined) | 1.49
